Results reported in PubChem BioAssay (Tox21).
Values without a mark were called inactive. Records with an inconclusive call do not appear. Entries that show only a call come without a potency. Activity calls are given as the source filed them. Unless noted, the call rests on the fitted dose curve; in most records, active means well fitted curve in the direction sought with a large enough effect in the repeat runs; inconclusive means weak or mixed curves; inactive means no such curve, though single readings can be large; an effect the other way counts as inactive or inconclusive.

Experiments:
[1] = qHTS assay to identify small molecule antagonists of the estrogen related receptor (ERR) signaling pathway from Tox21 library - cell viability counter screen (AID 1224834); further: nearly all actives have a fitted effect of over 30% in size; further: potency means the concentration at half of the fitted maximal effect
Outline: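 Compounds in DMSO were pinned onto ERR cells that had been incubated for 6 h, and the plates were held at 37 C for 17.5 h. CellTiter-Fluor reagent was then added and fluorescence was measured after 30 min.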

[2] = target: Luciferin 4-monooxygenase (Photinus pyralis) (UniProt P08659); experiment: qHTS assay to identify small molecule inhibitors of firefly luciferase (AID 1224835); further: nearly all actives have a fitted effect of over 25% in size; further: potency means the concentration at half of the fitted maximal effect
Outline: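 Inhibition of purified Photinus luciferase is measured by luminescence. Substrate levels (D-luciferin, ATP) sit at their KM values. Each compound is tested in a concentration series.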

[3] = qHTS assay to identify small molecule agonists of the constitutive androstane receptor (CAR) signaling pathway - cell viability counter screen (AID 1224836); further: nearly all actives have a fitted effect of over 45% in size; further: potency means the concentration at half of the fitted maximal effect
Outline: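 23 h treatment, 37 C, 5% CO2. Cell line: HepG2 stably expressing hCAR with a CYP2B6-2.2kb construct. Co-treatment: PK11195, 0.75 uM final. Read-out: CellTiter-Fluor fluorescence intensity.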

[4] = qHTS assay to identify small molecule antagonists of the constitutive androstane receptor (CAR) signaling pathway - cell viability counter screen (AID 1224837); further: nearly all actives have a fitted effect of over 45% in size; further: potency means the concentration at half of the fitted maximal effect
Outline: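 Cells are seeded, rested 4 hr at 37 C/5% CO2, dosed with compound (15-point series) and 50 nM CITCO, incubated a further 23 hr, and then CellTiter-Fluor reagent is added before fluorescence is read. The line is HepG2 with stable hCAR and CYP2B6-2.2kb.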

[5] = target: Nuclear receptor subfamily 1 group I member 3 (Homo sapiens) (UniProt Q14994); experiment: qHTS assay to identify small molecule antagonists of the constitutive androstane receptor (CAR) signaling pathway (AID 1224838);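 further: HepG2 cells stably expressing hCAR with CYP2B6 luciferase reporter stimulated by CITCO; nearly all actives have a fitted effect of over 40% in size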
Outline: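 Luminescence from a CYP2B6-2.2kb promoter reporter in hCAR-expressing HepG2 cells reflects CAR signaling. Cells received compounds at 15 concentrations and 50 nM CITCO (final), then incubated 24 h at 37 C/5% CO2.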

[6] = target: Nuclear receptor subfamily 1 group I member 3 (Homo sapiens) (UniProt Q14994); experiment: qHTS assay to identify small molecule agonists of the constitutive androstane receptor (CAR) signaling pathway (AID 1224839); further: nearly all actives have a fitted effect of over 15% in size; further: potency means the concentration at half of the fitted maximal effect;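 on activation: HepG2 cells stably carrying human CAR and a CYP2B6 luciferase reporter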
Outline: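 Compounds tested at 15 concentrations on HepG2 cells stably harbouring hCAR and CYP2B6-2.2kb reporter constructs, co-treated with PK11195 (0.75 uM final), 24 h at 37 C; luminescent reporter signal quantified.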

[7] = qHTS assay to identify small molecule antagonists of the estrogen related receptor signaling pathway with the pleiotropic PPARgamma coactivator (PGC) from Tox21 10K library (AID 1224841; call rule not given here; further: actives are mostly falling curves and most rising ones were filed inactive; nearly all actives have a fitted effect of over 50% in size; further: potency means the concentration at half of the fitted maximal effect)
Outline: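 Cells stably carrying the PGC/ERR reporter, seeded at 2,000 per well, received pin-transferred compounds 6 h post-plating. Exposure lasted 18 h at 37 C. Signal: One-Glo luminescence.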

[8] = target: Thyrotropin receptor (Homo sapiens) (UniProt P16473); experiment: qHTS assay to identify small molecule agonists of the thyroid stimulating hormone receptor (TSHR) signaling pathway (AID 1224843; calls by dose curve; further: nearly all actives have a fitted effect of over 45% in size)
Outline: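 A cell-based cAMP HTRF format was run in TSHR-transfected HEK293 cells, 800 per well. Treatment: 30 min, room temperature. Detection: 1 h with labelled cAMP and anti-cAMP cryptate. Concentration-response over 15 points, three replicates.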

[9] = qHTS assay to identify small molecule agonists of H2AX (AID 1224845; active means well fitted activation curve with a large enough effect in the signal ratio in the repeat runs, not every such curve was filed as active; the % refers to the signal ratio)
Outline: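 Phospho-H2AX Ser139 measured by HTRF (ex 320 nm; em 665 and 620 nm) after 24 hr antibody incubation. Compounds, 15 concentrations, 0.76% DMSO, were applied to CHO-K1 cells for 3hr at 37C before lysis.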

[10] = qHTS assay to identify small molecule agonists of the hypoxia (HIF-1) signaling pathway (AID 1224846; active means well fitted activation curve with a large enough effect in the signal ratio in the repeat runs, not every such curve was filed as active; the % refers to the signal ratio)
Outline: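 Agonist mode reporter screen. ME-180 cells stably expressing bla under HRE control received test compounds in DMSO for 17 hrs (37C, 5% CO2), and beta-lactamase activity was then detected with the CCF4-AM FRET substrate.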

[11] = qHTS assay to identify small molecule agonists of H2AX - cell viability counter screen (AID 1224847; calls by dose curve; further: nearly all actives have a fitted effect of over 30% in size; further: potency means the concentration at half of the fitted maximal effect)
Outline: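 Compounds tested at 15 concentrations were incubated 3 hr at 37C with wild-type CHO-K1 cells; cellular ATP-based luminescence (CellTiter-Glo) indicated viability.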

[12] = qHTS assay to identify small molecule agonists of the estrogen related receptor (ERR) signaling pathway from Tox21 library (AID 1224849; calls by dose curve; further: nearly all actives have a fitted effect of over 15% in size); settings: ERR reporter cell line, ONE-Glo luciferase, 18 h; at 92.4 µM (top of the series) unless noted
Outline: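 Quantitative HTS in agonist format: NTP ERR cell line, compounds transferred in DMSO after 6 h plating, 18 h incubation at 37 C, ONE-Glo luminescence endpoint.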

[13] = qHTS RealTime-Glo MT Cell Viability Assay in HepG2 cells - 24 hour (AID 1224867); further: nearly all actives have a fitted effect of over 50% in size; further: potency means the concentration at half of the fitted maximal effect
Outline: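 qHTS, HepG2, 600 cells/well, RealTime-Glo (NanoLuc + prosubstrate) added with cells; 5 h preincubation; DMSO compound addition; 37 C; luminescence at 0/8/16/24/32/40 h.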

[14] = qHTS RealTime-Glo MT Cell Viability Assay in HEK293 cells - 32 hour (AID 1224868); further: nearly all actives have a fitted effect of over 50% in size; further: potency means the concentration at half of the fitted maximal effect
Outline: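 Assay medium contained NanoLuc luciferase plus cell-permeant prosubstrate, added with HEK293 cells at 600 cells/well. After 5 h at 37 C/5% CO2 compounds were added; plates stayed at 37 C for 40 h with serial luminescence reads.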

[15] = A CellTox Green Cytotoxicity Assay to monitor cytotoxicity in HEK293 cells - 0 hour (AID 1224869); further: nearly all actives have a fitted effect of over 50% in size
Outline: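 Dead-cell fluorescence measured kinetically: asymmetric cyanine dye, HEK293, 600 cells/well, 5 h settle, 23 nL cpd/DMSO, 37 C, reads 0–40 h every 8 h.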

[16] = qHTS RealTime-Glo MT Cell Viability Assay in HepG2 cells - 40 hour (AID 1224870); further: nearly all actives have a fitted effect of over 50% in size; further: potency means the concentration at half of the fitted maximal effect
Outline: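 Real-time viability: cells seeded at 600 per well together with NanoLuc and cell-permeant prosubstrate, compounds added after 5 h incubation. Luminescence tracked at 0, 8, 16, 24, 32 and 40 h of exposure.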

[17] = qHTS assay to identify small molecule agonists of the estrogen related receptor signaling pathway with the pleiotropic PPARgamma coactivator (PGC) from Tox21 10K library (AID 1224842); further: nearly all actives have a fitted effect of over 15% in size
Outline: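 Luminescence from One-Glo (30 min, room temperature) measured after PGC/ERR cells had 18 h at 37 C with pinned compound (23 nL in DMSO). Cells had been seeded at 2,000 per well and pre-incubated 6 h.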

[18] = qHTS assay to identify small molecule agonists of the hypoxia (HIF-1) signaling pathway - cell viability counter screen (AID 1224844; calls by dose curve; further: nearly all actives have a fitted effect of over 50% in size; further: potency means the concentration at half of the fitted maximal effect)
Outline: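 Viability counter screen: HRE-bla ME-180 cells plated 5 hrs before compound addition, treated 17 hrs at 37C and 5% CO2, then CellTiter-Glo added after the FRET reporter read; luminescence after 30 min.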

[19] = qHTS assay to identify small molecule antagonists of the estrogen related receptor (ERR) signaling pathway from Tox21 library (AID 1224848); further: nearly all actives have a fitted effect of over 50% in size; further: potency means the concentration at half of the fitted maximal effect
Outline: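 ERR cell line, 2,000 cells/well. 6 h settle, then compound (DMSO) added; 18 h at 37 C; ONE-Glo luminescence after 30 min RT.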

[20] = qHTS assay to identify small molecule antagonists of the estrogen related receptor signaling pathway with the pleiotropic PPARgamma coactivator (PGC) from Tox21 10K library - cell viability counter screen (AID 1224840; active means well fitted cell-killing curve with a large enough effect in the repeat runs, not every such curve was filed as active; further: nearly all actives have a fitted effect of over 40% in size; further: potency means the concentration at half of the fitted maximal effect)
Outline: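 Cell viability is measured by CellTiter-Fluor fluorescence in PGC/ERR cells that receive compounds after a 6-hour attachment period and are then incubated 17.5 hours at 37 C.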

Chain of Luciferin 4-monooxygenase (Photinus pyralis) (P08659 whole entry, looked up): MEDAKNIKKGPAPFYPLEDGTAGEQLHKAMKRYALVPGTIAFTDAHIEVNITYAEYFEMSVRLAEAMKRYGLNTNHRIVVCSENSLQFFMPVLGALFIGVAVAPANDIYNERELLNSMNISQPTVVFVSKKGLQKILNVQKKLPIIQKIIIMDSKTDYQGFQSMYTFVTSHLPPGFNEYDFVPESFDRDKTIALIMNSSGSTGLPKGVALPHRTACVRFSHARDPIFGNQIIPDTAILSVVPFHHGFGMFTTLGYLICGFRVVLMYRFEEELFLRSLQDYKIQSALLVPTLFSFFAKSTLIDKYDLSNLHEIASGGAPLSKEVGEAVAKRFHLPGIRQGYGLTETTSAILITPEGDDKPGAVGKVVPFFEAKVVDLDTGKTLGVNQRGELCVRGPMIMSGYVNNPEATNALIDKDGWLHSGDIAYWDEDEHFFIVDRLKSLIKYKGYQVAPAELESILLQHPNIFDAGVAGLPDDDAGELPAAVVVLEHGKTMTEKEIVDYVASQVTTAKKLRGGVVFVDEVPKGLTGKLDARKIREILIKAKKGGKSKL
Chain of Nuclear receptor subfamily 1 group I member 3 (Homo sapiens) (Q14994 whole entry, looked up): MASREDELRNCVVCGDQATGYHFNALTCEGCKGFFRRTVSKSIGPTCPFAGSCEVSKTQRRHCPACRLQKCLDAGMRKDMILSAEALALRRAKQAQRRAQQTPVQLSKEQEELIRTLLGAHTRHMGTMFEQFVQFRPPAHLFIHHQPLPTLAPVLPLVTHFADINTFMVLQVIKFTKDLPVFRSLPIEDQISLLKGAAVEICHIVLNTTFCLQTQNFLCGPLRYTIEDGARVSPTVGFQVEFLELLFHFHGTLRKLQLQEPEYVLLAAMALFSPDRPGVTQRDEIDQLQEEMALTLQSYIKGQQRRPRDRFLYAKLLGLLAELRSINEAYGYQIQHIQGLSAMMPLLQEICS
Chain of Thyrotropin receptor (Homo sapiens) (P16473 whole entry, looked up): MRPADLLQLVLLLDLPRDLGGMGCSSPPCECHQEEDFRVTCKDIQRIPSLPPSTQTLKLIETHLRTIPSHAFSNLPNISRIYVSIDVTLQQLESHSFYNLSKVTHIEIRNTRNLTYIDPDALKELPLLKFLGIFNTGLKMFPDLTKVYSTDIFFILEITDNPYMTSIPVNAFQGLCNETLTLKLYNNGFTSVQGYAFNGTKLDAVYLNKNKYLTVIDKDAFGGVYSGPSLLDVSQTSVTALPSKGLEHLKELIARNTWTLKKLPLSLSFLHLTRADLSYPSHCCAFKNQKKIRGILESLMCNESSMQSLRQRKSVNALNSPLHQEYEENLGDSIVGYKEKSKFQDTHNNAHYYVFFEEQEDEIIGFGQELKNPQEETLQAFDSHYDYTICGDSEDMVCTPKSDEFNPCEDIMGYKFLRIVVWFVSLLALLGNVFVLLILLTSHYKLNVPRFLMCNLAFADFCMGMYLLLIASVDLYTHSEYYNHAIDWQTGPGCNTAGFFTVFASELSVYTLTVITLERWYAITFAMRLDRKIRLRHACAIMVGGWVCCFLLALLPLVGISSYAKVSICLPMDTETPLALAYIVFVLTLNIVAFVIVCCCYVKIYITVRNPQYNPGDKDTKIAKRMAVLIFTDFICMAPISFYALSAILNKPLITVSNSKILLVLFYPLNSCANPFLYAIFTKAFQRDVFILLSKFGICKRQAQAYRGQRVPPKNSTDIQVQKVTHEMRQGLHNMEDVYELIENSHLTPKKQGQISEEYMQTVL

| Structure (SMILES) | Potency [1] | Potency [2] | Potency [3] | Potency [4] | Potency [5] | Potency [6] | Potency [7] | Potency [8] | Potency [9] | outcome [10] | Potency [11] | activity change, positive = activation [12] | Potency [13] | Potency [14] | Potency [15] | Potency [16] | Potency [17] | Potency [18] | Potency [19] | Potency [20] |
| --- | --- | --- | --- | --- | --- | --- | --- | --- | --- | --- | --- | --- | --- | --- | --- | --- | --- | --- | --- | --- |
| O=C(CS)OCCOC(=O)CS | inactive | inactive | inactive | inactive | inactive | inactive | inactive | inactive | inactive | inactive | inactive | -27.9% | inactive | inactive | inactive | inactive |  |  |  |  |
| CC1=CC(=O)CC(C)(C)C1(O)/C=C/C(C)=C\C(=O)O (stereo not drawn) | inactive | inactive | inactive | inactive | inactive | inactive |  | inactive | inactive | inactive | inactive | 4.36% | inactive | inactive | inactive | inactive | inactive | inactive | inactive |  |
| CC1(C)O[C@@H]2C[C@H]3[C@@H]4CCC5=CC(=O)C=C[C@]5(C)[C@H]4[C@@H](O)C[C@]3(C)[C@]2(C(=O)CO)O1 | inactive | inactive | inactive | inactive | inactive | inactive |  | inactive | inactive | inactive | inactive | -2.7% [at 42.5 µM] | inactive | inactive | inactive | inactive | inactive | inactive | inactive | inactive |
| C/C(=N/NC(=O)c1ccncc1)C(=O)O | inactive | inactive | inactive | inactive | inactive | inactive |  | inactive | inactive | inactive | inactive |  | inactive | inactive | inactive | inactive |  | inactive |  | inactive |
| C[Si]1(C)O[Si](C)(C)O[Si](C)(C)O1 | inactive | inactive | inactive | inactive | inactive | inactive |  | inactive | inactive | inactive | inactive | -9.67% | inactive | inactive | inactive | inactive | inactive | inactive | inactive | inactive |
| CCCCC(CC)C(=O)OCCOCCOCCOCCOC(=O)C(CC)CCCC (stereo not drawn) | inactive | inactive | inactive | inactive | inactive | inactive |  |  | inactive | inactive | inactive | -33% | inactive |  | inactive | inactive | inactive | inactive | 30.6 µM (active) | inactive |
| Cc1cc2nc3ccc(=[N+](C)C)cc-3sc2cc1N | 2.66 µM (active) | 9.77 µM (active) | 21.1 µM (active) | 10.6 µM (active) | inactive | 8.41 µM (active) | 2.66 µM (active) |  |  | inactive | 24.7 µM (active) | -65.1% [at 42.5 µM] | 16.9 µM (active) | 2.39 µM (active) | inactive | 21.3 µM (active) | inactive | 5.35 µM (active) | 0.531 µM (active) | 13.3 µM (active) |
| CO/N=C1\CN(c2nc3c(cc2F)c(=O)c(C(=O)O)cn3C2CC2)CC1CN (stereo not drawn) | inactive | inactive | inactive | inactive | inactive | inactive |  | inactive | inactive | inactive | inactive | -26.9% [at 42.5 µM] | inactive | inactive | inactive | inactive | inactive | inactive |  | inactive |
| CCCCCCCCCCCC[N+](C)(C)CCCS(=O)(=O)[O-] | inactive | inactive | inactive | inactive | inactive | inactive |  | inactive | inactive | inactive | inactive |  | inactive | inactive | inactive | inactive |  | inactive |  | inactive |
| Cc1cc(O)c(C(C)C)cc1Cl | inactive | inactive | inactive | inactive | inactive | inactive |  | inactive | inactive | inactive | 89.8 µM (active) |  | inactive | inactive | inactive | inactive |  | inactive |  | inactive |
| COC(OC)(C(=O)c1ccccc1)c1ccccc1 | inactive | inactive | inactive | inactive | inactive | 15.3 µM (active) | inactive | inactive |  | inactive |  | -3.37% | inactive | inactive | inactive | inactive | inactive | inactive | inactive | inactive |
| CCOC(=O)c1ccccc1OC | inactive | inactive | inactive | inactive | inactive | inactive | inactive | inactive | inactive | inactive | inactive | -0.575% | inactive | inactive |  | inactive | inactive | inactive | inactive | inactive |
| CC(C)CCCCCOC(=O)CCCCC(=O)OCCCCCC(C)C | inactive | inactive | inactive | inactive | inactive | inactive |  |  | inactive | inactive | inactive | -6.86% | inactive | inactive | inactive | inactive | inactive | inactive | inactive |  |
| CC(C)(CCl)c1ccccc1 | inactive | inactive | inactive | inactive | inactive | inactive |  | inactive | inactive | inactive | inactive |  | inactive | inactive | inactive | inactive |  | inactive |  | inactive |
